Where “and” joins values, the source holds several entries; their conditions need not be identical. Equal entries are not always repeated. Compounds without any hit were thinned out: in the full panel of roughly 83,000, 20% have a hit.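 Results are percent growth after 48 hours of single-concentration exposure. 100 means growth as in untreated cells, lower positive values show inhibition; negative values down to -100 show cell death.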 Calls of active or inactive are those of the source. The calls were made as follows: active = growth percent below 10; inactive = the rest.
system: HL-60(TB) leukemia; test: NCI-60 one-dose screen, 48 h (100 = growth as untreated, 0 = no growth, -100 = all killed); details: 10 µM unless noted

| SMILES | growth |
| --- | --- |
| Cc1cc(C)c(CC(=O)O)c(C)c1 | 97.3% (inactive) |
| COc1cccc(C(=O)NNc2nc(N3CCN(C4CCCCC4)CC3)nc(N3CCN(C(c4ccccc4)c4ccccc4)CC3)n2)c1 | 18.5% (inactive) |
| C=C1C(=O)O[C@H]2[C@H]1CC/C(COC(=O)CCSCCC(=O)OC/C1=C/CC[C@@]3(C)O[C@H]3[C@H]3OC(=O)C(=C)[C@@H]3CC1)=C\CC[C@@]1(C)O[C@@H]21 | -58.2% (active) |
| Cc1ccc(NC(=O)c2ccc(CN3CCN(C)CC3)cc2)cc1Nc1nccc(-c2cccnc2)n1 | 107% (inactive) and 89.8% (inactive) |
| O=C(/C=C/C=C/c1ccccc1)c1ccco1 | -38.2% (active) |
